From paper PMC4336329 (PLoS ONE, 2015)
Screen size: about 310,000 compounds; about 14,000 (4.5%) showed an effect of 50% or more. The effect is printed as a negative number. Only a selection was taken, and strong results are over-represented in it overall.

biological target: human ether-à-go-go-related gene (hERG) potassium channel (human, UniProt Q12809); assay: primary screen, population patch clamp on CHO cells stably expressing hERG; higher = less effect of the substance
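Further: peak tail current of the secondary pulse compared with the same well before compound.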

Chain of human ether-à-go-go-related gene (hERG) potassium channel (Q12809 whole entry, looked up): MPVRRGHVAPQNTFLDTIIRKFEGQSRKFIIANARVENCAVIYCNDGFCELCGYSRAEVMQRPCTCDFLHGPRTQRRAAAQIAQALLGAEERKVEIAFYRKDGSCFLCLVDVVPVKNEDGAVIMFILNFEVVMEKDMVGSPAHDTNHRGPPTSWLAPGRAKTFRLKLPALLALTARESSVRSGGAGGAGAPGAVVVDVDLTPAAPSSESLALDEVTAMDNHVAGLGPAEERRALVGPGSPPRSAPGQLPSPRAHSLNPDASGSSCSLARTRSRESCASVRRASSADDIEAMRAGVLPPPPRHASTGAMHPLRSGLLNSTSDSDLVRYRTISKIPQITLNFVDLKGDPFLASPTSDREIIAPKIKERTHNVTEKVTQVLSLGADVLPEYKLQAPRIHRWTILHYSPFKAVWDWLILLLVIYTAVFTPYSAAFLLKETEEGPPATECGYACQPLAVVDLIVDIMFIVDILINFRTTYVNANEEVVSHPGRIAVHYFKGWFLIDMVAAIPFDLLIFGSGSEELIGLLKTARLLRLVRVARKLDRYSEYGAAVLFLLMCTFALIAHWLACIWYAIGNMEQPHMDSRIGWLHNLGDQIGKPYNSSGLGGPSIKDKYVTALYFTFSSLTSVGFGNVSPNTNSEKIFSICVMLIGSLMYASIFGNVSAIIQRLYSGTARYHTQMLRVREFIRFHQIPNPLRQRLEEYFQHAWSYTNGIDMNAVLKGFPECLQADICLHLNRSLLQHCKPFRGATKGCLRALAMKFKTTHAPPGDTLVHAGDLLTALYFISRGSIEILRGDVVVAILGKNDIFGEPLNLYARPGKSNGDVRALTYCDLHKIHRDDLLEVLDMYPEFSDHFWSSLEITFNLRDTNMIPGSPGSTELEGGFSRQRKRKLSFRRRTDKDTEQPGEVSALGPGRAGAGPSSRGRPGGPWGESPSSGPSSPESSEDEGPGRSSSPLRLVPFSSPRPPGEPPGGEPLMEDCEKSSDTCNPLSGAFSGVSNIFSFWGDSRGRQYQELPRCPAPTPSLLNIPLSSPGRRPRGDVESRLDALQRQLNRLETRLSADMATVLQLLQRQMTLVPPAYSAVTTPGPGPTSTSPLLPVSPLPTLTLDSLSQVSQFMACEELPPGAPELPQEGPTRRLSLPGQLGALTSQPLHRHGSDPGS

SMILES | hERG current change (%, negative = inhibition) at 10uM [%]
CC(C)CC(=O)N1CCN(Cc2cccc(Cl)c2)CC1 | 7.42
COc1ccc(NC(=O)N[C@@H](CCSC)C(=O)O)cc1OC | -0.994
O=C(c1ccc(C(F)(F)F)cc1)C1CCCN(C(=O)CCc2cnccn2)C1 (stereo not shown) | -15.1
COc1ccc(Cl)cc1NC(=O)CN1CCN(S(=O)(=O)N2CCOCC2)CC1 | -55.9
O=C(O)/C(=C/c1cccnc1)NC(=O)c1ccccc1 | 20.3
Cc1cccc(C(=O)Oc2csc(=S)n2C(=O)c2cccc(C)c2)c1 | 6.76
COc1ccc(NC(=O)N2CCCC(c3nc(-c4ccc(OC)cc4)no3)C2)cc1 (stereo not shown) | -4.38
CCN(Cc1cc2cc(C)ccc2[nH]c1=O)C(=O)c1cccc([N+](=O)[O-])c1 | -37.9
CCc1nc2cc(CC(=O)O)ccc2o1 | 8.35
COc1cc(OC)c(OC)cc1CN1CCCC(C(=O)N2CCCCC2)C1.O=C(O)C(=O)O (stereo not shown) | -1.45
Cc1cc(C(=O)Nc2ccc3c(c2)OCCO3)c2ccccc2n1 | 18.4
Cc1ccc(NC(=O)CNCC(c2ccccc2)N(C)C)cc1F.O=C(O)C(=O)O (stereo not shown) | -38.1
O=C(Nc1ccccc1Cl)c1ccc(=O)[nH]n1 | 8.03
CCOc1cc(CNCCN2CCOCC2)ccc1OCc1ccccc1Cl.Cl | -41.8
CC(NC(=O)Cn1cnnn1)C12CC3CC(CC(C3)C1)C2 (stereo not shown) | 7.75
COc1ccc(Nc2c3c(nc4ccc(C)cc24)CCC3)cc1.Cl | -78.3
C=CCNC(=O)c1ccc(C(=O)c2ccccc2)cc1 | -27.8
O=C(O)C12C[C@H]3C[C@@H](C1)CC(n1ncc(N4CCN(c5ccccc5)CC4)c(Cl)c1=O)(C3)C2 | 9.94
NC(=O)c1ccsc1NC(=O)COC(=O)c1ccc(Cl)cc1 | -5.38
COCCCNC(=O)c1cc2c(-c3cccc(OC)c3)nn(C)c2s1 | -5.59

SMILES | hERG current change (%, negative = inhibition) at 10uM [%]
C=CCn1c(CCNC(=O)c2cccs2)nnc1SCC(=O)Nc1cccc(F)c1 | -34.6
CC(OC(=O)Cn1cnc2c1c(=O)n(C)c(=O)n2C)C(=O)NCc1ccccc1 (stereo not shown) | 3.36
O=C(N/N=C\c1ccc(COc2ccc([N+](=O)[O-])cc2)o1)c1ccc(Cl)cc1 | -67.6
Cc1ccc(Cn2nnc3c(=O)[nH]c(C4CCCN(C(=O)Nc5ccc(F)cc5)C4)nc32)cc1 (stereo not shown) | -5.1
CC(C)C(NC(=O)c1ccc(F)cc1)C(=O)Nc1cccnc1 (stereo not shown) | 0.585
OCC1(CCc2ccccc2)CCCN(CCCC(F)(F)F)C1 (stereo not shown) | -51.7
CC1CC(C)CN(S(=O)(=O)N2CCCC(C(=O)NCCCN3CCCCC3C)C2)C1 (stereo not shown) | -9.36
C=CCn1cnc2c(sc3nc(C)cc(C)c32)c1=O | -6.75
Cc1cc(OCC(=O)Nc2ccc(CN3CCOCC3)cc2)ccc1Cl | -51.8
COc1cc(-c2nc3c[n+](CC(=O)c4ccccc4)ccc3n2C)cc(OC)c1OC.[Br-] | 0.461
CC(=O)N1CCCN(Cc2cn(-c3cccc(C)c3)nc2-c2cccc(F)c2)CC1 | -16.9
COc1cc(C(=O)Nc2nc(-c3ccc(C)cc3)cs2)ccc1OCC(=O)N1CCOCC1 | -18.9
CCCCC[C@H]1CN(CCc2ccccc2)C(=O)[C@@H]1CC(=O)NCc1ccc(OC)cc1 | -61.8
COc1cccc(C2CCCCN2Cc2nc(-c3ccc(C)o3)oc2C)c1 (stereo not shown) | -12.5
O=C1CN(C(=O)/C=C/c2ccccc2F)c2ccccc2N1 | -2.56
CCOc1ccc2c(C)nc(NC3=NC(C)(C)C=C(C)N3)nc2c1 | -45
N#Cc1ccc(C(=O)OCCCc2cc3ccccc3c(=O)o2)cc1 | -69.4
O=C1c2ccc(Oc3ccc([N+](=O)[O-])cc3)cc2C(=O)N1CCCO | -60.8
CN(C)CCCNC(=O)c1cc(C(=O)c2cccc(Cl)c2Cl)c[nH]1 | -51
Cc1cccc(N2CCN(S(=O)(=O)c3ccc4c(c3)CCC(=O)N4)CC2C)c1 (stereo not shown) | -8.91

SMILES | hERG current change (%, negative = inhibition) at 10uM [%]
COc1ccc(C(=O)COC(=O)Cn2cnc3c2c(=O)n(C)c(=O)n3C)c(OC)c1 | 3.76
O=C(Nc1ccccc1)Nc1ccc2c(c1)CCC2 | 29.8
CCCCc1ccc(NC(=O)NCc2cccnc2)cc1 | -41.4
CN(C)c1cc[n+](CC(=O)Nc2ccc(Cl)cc2)cc1.[Cl-] | 7.28
NC(=S)N=Nc1c(O)n(CC(=O)Nc2ccccc2)c2ccccc12 | 16.4
Cc1ccc(NC(=O)CC(C(=O)O)c2ccccc2)cc1 (stereo not shown) | 8.15
COc1ccc(S(=O)(=O)N2CCN(CC(=O)Nc3cc(Cl)ccc3Cl)CC2)cc1 | -7.44
Brc1cccc(OCCN2CCc3ccccc3C2)c1.Cl | -5.84
COc1ccc2[nH]c(=O)c(CN(c3ccccc3)S(=O)(=O)c3ccccc3)cc2c1 | 11.2
COc1cc(CC(=O)OCC(=O)c2ccc3c(c2)OCCO3)cc(OC)c1OC | -58.6
O=C(CN1CCN(C(=O)c2c(F)cccc2F)CC1)Nc1ccccc1C(F)(F)F | -20.9
CC(Oc1ccc(Br)cc1)C(=O)O/N=C(\N)c1ccncc1 (stereo not shown) | 5.16
CC(c1nc2ccccc2n1Cc1ccccc1)N1CCCCC1 (stereo not shown) | -65
O=c1[nH]c(=O)n(C2CCCCC2)c(O)c1/C=N/N1CCCCC1c1cccnc1 (stereo not shown) | -13.6
COc1cc(OC)c(NC(=O)c2ccco2)cc1Cl | -14.3
COc1ccc(/C=C2\N=C(c3ccccc3)N(c3ccc(C(=O)O)cc3)C2=O)cc1OC | 6.76
COc1ccc(C(CNC(=O)c2cc(S(=O)(=O)NCc3ccccc3)ccc2C)N2CCOCC2)cc1 (stereo not shown) | -19
C=CCn1c(SCC(=O)N2CCOCC2)nc2sc3c(c2c1=O)CCCC3 | -53.9
